Unmarked numbers belong to inactive results. Inconclusive results are not listed. Activity calls are given as the source filed them. Unless noted, calls come from the whole dose curve; as a rule, active = well fitted curve in either direction with a large enough effect (not every such curve was filed as active); inconclusive = small, poorly fitted or top-dose-only effect, or another doubt; inactive = flat fitted curve, though single readings scatter.
Tests used:
[1] = Cell Viability - BJ (AID 421; calls by dose curve;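 note: potency is the fitted concentration of half-maximal effect; cells exposed to compound for 40 hours at 37 °C before readout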); details: BJ fibroblast viability, qHTS
Procedure, shortened: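 Normal human BJ foreskin fibroblasts, 1500/well in complete medium, treated 40 hr at 37 °C. Cellular ATP by CellTiter-Glo luminescence; normalized to DMSO and 100 uM tamoxifen, AC50 from Hill fit.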

[2] = Cell Viability - Hek293 (AID 427;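 active = compounds whose dose-response curve shows a full or clear partial loss of cell viability, called from curve shape rather than a numeric limit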;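 note: potency is the fitted concentration of half-maximal effect; cells exposed to compound for 40 hours at 37 °C before reading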); details: qHTS
Procedure, shortened: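 HEK293 cells in complete medium were exposed to compound for 40 hr at 37 °C, then cellular ATP was read by CellTiter-Glo luminescence. Data were normalized to DMSO (basal) and 100 uM tamoxifen (100% inhibition), and AC50 came from Hill fits.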

[3] = Cell Viability - HepG2 (AID 433; calls by dose curve;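 note: potency is the fitted concentration of half-maximal effect; potency for ATP loss meaning cytotoxicity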); details: qHTS
Procedure, shortened: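 Cytotoxicity read as ATP loss (CellTiter-Glo luminescence) after 40 hr compound exposure of HepG2, 1500 cells/well, 37 °C. AC50 by Hill equation; 0% set by DMSO, 100% inhibition by 100 uM tamoxifen.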

[4] = Cell Viability - MRC5 (AID 434; calls by dose curve;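 note: potency is the fitted concentration of half-maximal effect; potency reflects cytotoxicity seen as loss of intracellular ATP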); details: MRC5 lung fibroblast viability, qHTS
Procedure, shortened: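 MRC5 normal human lung fibroblasts, 1500 cells/well, exposed to compound for 40 hr at 37 C. Cellular ATP was read by CellTiter-Glo luminescence; data normalized to DMSO and 100 uM tamoxifen, with AC50 from Hill fits.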

[5] = target: Mitogen-activated protein kinase 10 (Mus musculus) (UniProt Q61831); test: JNK3 AlphaScreen Assay (AID 530); details: JNK3 lysate, c-Jun phosphorylation; series mostly up to 25.6 µM;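 note: kinase came from lysate of stimulated human HepG2 cells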; note: potency is the fitted concentration of half-maximal effect;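 for activity change, negative = inhibition: signal reports phosphorylation of biotinylated GST-cJun 1-79 at Ser73 with 10 µM ATP; % is set by controls: 0 for no effect and ±100 for the full control effect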
Procedure, shortened: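 Pre-activated (IL-1β/TNFα) JNK3 in HepG2 lysates phosphorylates biotin-GST-cJun(1-79), 10 uM ATP; anti-phospho-cJun(Ser73) AlphaScreen read at room temperature, pH 7.6 Tris buffer. Compounds pre-incubated 15 min as titrations.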

[6] = Cell Viability - N2a (AID 540; active = well fitted curve in the direction sought with a large enough effect; an effect the other way counts as inactive or inconclusive;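 note: plate controls were DMSO alone for no effect and tamoxifen control for full effect; nearly all actives have a fitted effect of over 45% in size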); details: N2a mouse neuroblastoma cell viability; series mostly up to 92.2 µM
Procedure, shortened: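 Mouse neuroblastoma N2a cells, 1500/well, exposed to compounds 40 h at 37 °C in complete medium. Viability measured as cellular ATP by CellTiter-Glo luminescence; AC50 from Hill fits of concentration-response.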

[7] = Cell Viability - HUV-EC-C (AID 542; active = well fitted curve in the direction sought with a large enough effect; an effect the other way counts as inactive or inconclusive; note: % is set by controls: 0 for no effect and ±100 for the full control effect; nearly all actives have a fitted effect of over 35% in size); details: HUV-EC-C endothelial cell viability, qHTS; series mostly up to 92.2 µM
Procedure, shortened: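 HUV-EC-C human vascular endothelial cells, 1000/well, exposed to compound for 40 hr at 37 °C in complete medium. Intracellular ATP was read by CellTiter-Glo luminescence. AC50 came from Hill-equation fits of concentration-response data.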

[8] = Cell Viability - H-4-II-E (AID 543; active = well fitted curve in the direction sought with a large enough effect; an effect the other way counts as inactive or inconclusive; note: nearly all actives have a fitted effect of over 35% in size; note: potency is the fitted concentration of half-maximal effect); details: H-4-II-E rat hepatoma viability; series mostly up to 92.2 µM
Procedure, shortened: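 Rat hepatoma H-4-II-E cells, 1500 per well, treated 40 h at 37 °C in complete medium. Cellular ATP read by CellTiter-Glo luminescence; AC50 from Hill fits of concentration-response.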

[9] = Cell Viability - SH-SY5Y (AID 544; active = well fitted curve in the direction sought with a large enough effect; an effect the other way counts as inactive or inconclusive;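 note: 0% = DMSO alone and -100% = 100 µM tamoxifen; nearly all actives have a fitted effect of over 55% in size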); details: SH-SY5Y neuroblastoma cell viability; viability change, negative = cytotoxic: at 92.2 µM (top of the series)
Procedure, shortened: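 SH-SY5Y human neuroblastoma cells (1500/well) incubated 5 h, then compound-treated 40 h at 37 °C in complete medium. Viability read as intracellular ATP by CellTiter-Glo luminescence after 20 min; AC50 from Hill-equation fits of qHTS concentration-response.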

[10] = Cell Viability - Renal Proximal Tubule (AID 545; active = well fitted curve in the direction sought with a large enough effect; an effect the other way counts as inactive or inconclusive;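 note: 0% = DMSO only and -100% = 100 µM tamoxifen; nearly all actives have a fitted effect of over 40% in size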); details: renal proximal tubule cells viability, primary cells of rat origin; series mostly up to 91.7 µM
Procedure, shortened: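 Viability taken as intracellular ATP (CellTiter-Glo luminescence) after 40 hr, 37 °C compound treatment of primary proximal tubule cells from rat kidney, 1000 cells/well; Hill-equation fits of qHTS concentration-response data gave AC50.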

[11] = Cell Viability - Mesenchymal (AID 546; active = well fitted curve in the direction sought with a large enough effect; an effect the other way counts as inactive or inconclusive;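 note: cells exposed to compound for 40 hours before reading; 0% = DMSO only and -100% = 100 µM tamoxifen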); details: mesenchymal cells viability, qHTS; series mostly up to 91.7 µM
Procedure, shortened: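 Human kidney mesenchymal cells from normal renal glomeruli, 1000 cells/well, rested 5 hr at 37 °C, then treated 40 hr at 37 °C in complete medium. Cellular ATP read by CellTiter-Glo luminescence; AC50 from Hill-equation fits.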

[12] = AP1 Signaling Pathway (AID 357); details: ME-180 AP-1-bla reporter, EGF-induced, beta-lactamase ratio, 5 h; series mostly up to 17.2 µM;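 note: ME-180 reporter cells stimulated with EGF at its EC50 level; % is set by controls: 0 for no effect and ±100 for the full control effect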
Procedure, shortened: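 First, ME-180 AP-1-bla cells were cultured overnight at 37 °C in low-serum Opti-MEM. Next, titrated compounds with EC50 EGF were incubated 5 hours. Finally, CCF4 was added for 2.5 hours and the 460/530 nm ratio recorded.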

[13] = NFAT Signaling Pathway (AID 444); details: Jurkat NFAT-bla M1, carbachol, beta-lactamase ratio, 5 h; at 17.2 µM (top of the series) unless noted;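 note: carbachol stimulus at about its EC50 of 1 µM final; % is set by controls: 0 for no effect and ±100 for the full control effect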
Procedure, shortened: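 Jurkat cells with NFAT-driven β-lactamase reporter and co-expressed M1 receptor, stimulated with carbachol (final 1 uM, ~EC50), compound titration, 5 h at 37 °C. CCF4 loaded 1 h at RT; 460/530 nm ratio gave %activity and AC50.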

[14] = Stat Signaling Pathway (AID 446); details: ME-180 SIE beta-lactamase reporter, IL-6 stimulated, 5 h; series mostly up to 17.2 µM;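 note: ME-180 cervical cancer cells given 40 pM IL-6 alongside compound; SIE-controlled beta-lactamase reporter measured as 460/530 nm FRET emission ratio; % is set by controls: 0 for no effect and ±100 for the full control effect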
Procedure, shortened: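 ME-180 cells carrying a SIE-driven beta-lactamase reporter are stimulated with 40 pM IL-6 for 5 h at 37C in the presence of compound. The 460/530 nm FRET substrate ratio is read after 2.5 h at RT. Data are normalised to 300 pM IL-6 and to 125 nM JAK inhibitor controls.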

[15] = target: Glucocorticoid receptor (Homo sapiens) (UniProt P04150); test: GR-GFP Redistribution (AID 450;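 active = compounds whose dose series gives a full or clear partial fitted curve of increased nuclear translocation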; note: potency is the fitted concentration of half-maximal effect); details: U2OS GR-GFP nuclear translocation, laser cytometry, 2 h
Chain of Glucocorticoid receptor (Homo sapiens) (P04150 whole entry, looked up, the tested form may be a part): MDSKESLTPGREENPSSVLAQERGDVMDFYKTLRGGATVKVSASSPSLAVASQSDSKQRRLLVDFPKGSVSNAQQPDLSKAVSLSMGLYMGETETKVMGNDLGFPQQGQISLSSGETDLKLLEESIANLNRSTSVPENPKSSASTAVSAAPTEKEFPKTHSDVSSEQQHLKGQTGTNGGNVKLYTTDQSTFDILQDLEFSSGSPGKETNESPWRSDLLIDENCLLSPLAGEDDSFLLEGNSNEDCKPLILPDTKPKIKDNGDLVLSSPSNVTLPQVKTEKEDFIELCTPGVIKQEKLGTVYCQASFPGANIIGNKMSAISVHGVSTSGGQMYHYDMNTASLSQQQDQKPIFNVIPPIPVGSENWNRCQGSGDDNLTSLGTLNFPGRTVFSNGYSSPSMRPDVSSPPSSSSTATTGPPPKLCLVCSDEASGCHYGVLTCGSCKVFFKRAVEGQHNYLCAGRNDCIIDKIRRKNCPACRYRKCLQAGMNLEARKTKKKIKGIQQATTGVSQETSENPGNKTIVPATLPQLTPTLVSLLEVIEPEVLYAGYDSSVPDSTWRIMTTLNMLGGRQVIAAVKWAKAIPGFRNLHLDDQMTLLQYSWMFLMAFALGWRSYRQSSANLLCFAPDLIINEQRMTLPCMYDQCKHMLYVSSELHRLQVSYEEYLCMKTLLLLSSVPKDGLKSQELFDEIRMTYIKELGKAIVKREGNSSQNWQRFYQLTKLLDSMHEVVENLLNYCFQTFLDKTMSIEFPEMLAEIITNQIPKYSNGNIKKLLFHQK

[16] = Cell Viability - Jurkat (AID 426;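 active = dose-dependent loss of cell ATP signal giving a full or clear fitted curve, ranked by lower potency value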; note: potency is the fitted concentration of half-maximal effect); details: qHTS
Procedure, shortened: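 Jurkat (Clone E6-1) cells, 5000/well in complete medium, exposed to compounds for 40 hr at 37C; intracellular ATP measured by CellTiter-Glo luminescence after 20 min at room temperature. AC50 from Hill fits.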

[17] = Cell Viability - NIH 3T3 (AID 541; active = well fitted curve in the direction sought with a large enough effect; an effect the other way counts as inactive or inconclusive; note: nearly all actives have a fitted effect of over 25% in size; note: potency is the fitted concentration of half-maximal effect;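 for activity change, negative = cytotoxicity: plate controls were DMSO alone for no effect and tamoxifen positive control for full effect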); details: NIH 3T3 cell viability, qHTS; activity change, negative = cytotoxicity: at 92.2 µM (top of the series)
Procedure, shortened: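 Mouse NIH 3T3 fibroblasts, 1000 cells/well, rested 5 hr at 37 °C, then exposed to compound for 40 hr at 37 °C in complete medium. Viability read as intracellular ATP by CellTiter-Glo luminescence; AC50 from Hill-equation fits of concentration-response data.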

[18] = target: Cytochrome P450 1A2 (Homo sapiens) (UniProt P05177); test: p450-cyp1a2 (AID 410; calls by dose curve; note: potency is the fitted concentration of half-maximal effect;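 for activity change, negative = inhibition: -100% = full effect of reference inhibitor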); details: recombinant CYP1A2, luciferin-ME demethylation, luminescence; series mostly up to 25.6 µM
Chain of Cytochrome P450 1A2 (Homo sapiens) (P05177 whole entry, looked up): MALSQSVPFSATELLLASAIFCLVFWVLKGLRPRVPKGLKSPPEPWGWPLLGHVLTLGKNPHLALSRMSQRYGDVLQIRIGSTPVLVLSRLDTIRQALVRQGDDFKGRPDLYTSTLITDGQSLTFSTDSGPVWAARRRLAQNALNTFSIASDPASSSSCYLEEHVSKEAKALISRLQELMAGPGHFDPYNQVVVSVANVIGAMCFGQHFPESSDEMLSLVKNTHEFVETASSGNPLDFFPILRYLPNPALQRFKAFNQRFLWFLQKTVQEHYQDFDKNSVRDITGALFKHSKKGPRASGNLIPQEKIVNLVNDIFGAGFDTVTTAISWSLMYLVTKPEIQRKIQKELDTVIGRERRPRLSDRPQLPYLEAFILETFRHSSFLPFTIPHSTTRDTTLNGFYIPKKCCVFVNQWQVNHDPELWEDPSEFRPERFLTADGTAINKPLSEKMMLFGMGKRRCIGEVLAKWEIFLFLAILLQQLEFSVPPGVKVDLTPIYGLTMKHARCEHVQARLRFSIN
Procedure, shortened: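 20nM CYP1A2 with 100uM Luciferin-ME (at Km) in 100mM KPO4; compound preincubated 10 min, NADPH regeneration added, 60 min at room temperature. Luciferin quantified by luminescence after detection reagent; normalized to 57 uM furafylline.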

[19] = target: Glucocorticoid receptor (Homo sapiens) (UniProt P04150); test: GR-EFC Redistribution (AID 451; calls by dose curve; note: potency is the fitted concentration of half-maximal effect); details: CHO-K1 GR-EFC translocation, beta-gal luminescence, 2 h
Procedure, shortened: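 CHO-K1 cells expressing nuclear EA and GR-ED fragments of b-gal; compounds titrated up to 46 uM final, 2 h at 37 C. GR nuclear translocation read as complemented b-gal luminescence after 1 h RT detection.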

C=C[C@H]1CN2CC[C@H]1C[C@@H]2[C@@H](O)c1ccnc2ccc(OC)cc12
Potency [1]: > 92 µM
Potency [2]: > 92 µM
Potency [3]: > 92 µM
Potency [4]: > 92 µM
Potency [5]: inactive
Potency [6]: inactive
outcome [7]: inactive
Potency [8]: inactive
viability change, negative = cytotoxic [9]: -25.7%
outcome [10]: inactive
outcome [11]: inactive

C[N+]12CCC(CC1)C(OC(=O)C(O)(c1ccccc1)c1ccccc1)C2 (stereo not given)
outcome [12]: inactive
activity change, negative = inhibition [13]: -83.7% (active)
outcome [14]: inactive
Potency [15]: > 20.6 µM

CC(C)(C)NCC(O)COc1cccc2c1C[C@H](O)[C@H](O)C2 (stereo not given in full)
outcome [12]: inactive
activity change, negative = inhibition [13]: 1.44%
outcome [14]: inactive
Potency [15]: > 20.6 µM

O=C1C(=O)c2ccccc2C(O)=C1C1CCC(c2ccc(Cl)cc2)CC1 (stereo not given)
outcome [12]: inactive
activity change, negative = inhibition [13]: -25%
Potency [5]: inactive

CN=C(N)NCCC[C@H](N)C(=O)O
outcome [12]: inactive
activity change, negative = inhibition [13]: -7.03% [at 38 µM]
Potency [5]: inactive

CCOc1ccccc1C(N)=O
Potency [1]: > 92 µM
Potency [16]: > 92 µM
Potency [2]: > 92 µM
Potency [3]: > 92 µM
Potency [4]: > 92 µM
Potency [5]: inactive
Potency [6]: inactive
activity change, negative = cytotoxicity [17]: 2.98%
outcome [7]: inactive
Potency [8]: inactive
viability change, negative = cytotoxic [9]: -2.76%
outcome [10]: inactive
outcome [11]: inactive

CCCCN1C[C@H](O)[C@@H](O)[C@H](O)[C@H]1CO
outcome [12]: inactive
activity change, negative = inhibition [13]: 14.7%
outcome [14]: inactive
Potency [15]: > 20.6 µM

CCCCCCCCNC(C)C(O)c1ccc(SC(C)C)cc1 (stereo not given)
outcome [12]: inactive
outcome [14]: inactive
Potency [15]: > 20.6 µM

CCCCc1cc2ccccc2c(OCCN(C)C)n1
Potency [18]: 0.0794 µM (active)
outcome [14]: inactive
Potency [15]: > 20.6 µM
Potency [19]: > 20.6 µM
Potency [5]: inactive

CCCCC(CC)COC(=O)c1ccc(N(C)C)cc1 (stereo not given)
Potency [1]: > 92 µM
Potency [16]: > 92 µM
Potency [2]: > 92 µM
Potency [3]: > 92 µM
Potency [4]: > 92 µM
Potency [6]: inactive
activity change, negative = cytotoxicity [17]: -7.45%
outcome [7]: inactive
Potency [8]: inactive
viability change, negative = cytotoxic [9]: 0.409%
outcome [10]: inactive
outcome [11]: inactive

COc1ccc(C(=O)c2ccccc2O)c(O)c1
outcome [12]: inactive
activity change, negative = inhibition [13]: -15.7%
outcome [14]: inactive
Potency [15]: > 20.6 µM
Potency [19]: > 20.6 µM
Potency [5]: inactive

CNCCc1ccccn1
Potency [18]: inactive
activity change, negative = inhibition [13]: -6.53%
outcome [14]: inactive
Potency [15]: > 20.6 µM
Potency [19]: > 20.6 µM
Potency [5]: inactive

CN1CCc2cccc3c2[C@H]1Cc1ccc(O)c(O)c1-3
Potency [15]: > 46 µM
Potency [19]: > 46 µM
Potency [5]: 6.31 µM (active)

COc1cc([C@H]2Oc3cc([C@H]4Oc5cc(O)cc(O)c5C(=O)[C@@H]4O)ccc3O[C@@H]2CO)ccc1O
Potency [1]: > 92 µM
Potency [2]: > 92 µM
Potency [3]: > 92 µM
Potency [4]: > 92 µM
Potency [6]: inactive
Potency [17]: 31.6 µM (active)
outcome [7]: inactive
Potency [8]: 31.6 µM (active)
viability change, negative = cytotoxic [9]: -84.4% (active)
outcome [11]: inactive

CCN(CC)CCNC(=O)COc1ccc(OC)cc1
outcome [12]: inactive
activity change, negative = inhibition [13]: -21.8%
outcome [14]: inactive
Potency [15]: > 20.6 µM
Potency [19]: > 20.6 µM
Potency [5]: inactive

CC(=O)OCC(=O)[C@H]1CC[C@H]2[C@@H]3CCC4=CC(=O)CC[C@]4(C)[C@H]3CC[C@]12C
outcome [12]: inactive
outcome [14]: inactive

CNCCCCOc1ccccc1Cc1ccccc1
Potency [15]: > 46 µM
Potency [19]: > 46 µM
Potency [5]: inactive

NC(=O)c1ccccc1O
Potency [1]: > 92 µM
Potency [16]: > 92 µM
Potency [2]: > 92 µM
Potency [3]: > 92 µM
Potency [4]: > 92 µM
Potency [5]: inactive
Potency [6]: inactive
activity change, negative = cytotoxicity [17]: 6.43%
outcome [7]: inactive
Potency [8]: inactive
viability change, negative = cytotoxic [9]: 4.84%
outcome [10]: inactive
outcome [11]: inactive

c1ccc(CC2=NCCN2)cc1
outcome [12]: inactive
activity change, negative = inhibition [13]: -12.4%
outcome [14]: inactive
Potency [5]: inactive

Reference: PubChem BioAssay (NCATS)
